Source: PubChem (National Center for Advancing Translational Sciences (NCATS))
Only some compounds are listed: those with a hit (about 8% of all), similar ones and a draw of the others.
HT1080-NT tox – kills 2HG-producing HT-1080-NT fibrosarcoma cells. HT-1080-NT fibrosarcoma viability, CellTiter-Glo ATP luminescence, 48 h. AID 686970. 360,000 tested, 1.6% active. Potency, µM (top dose mostly 46.1 µM), usual class: cytotoxic;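 further: NT is the 2HG producing partner of a matched IDH1 knockdown line; nearly all actives have a fitted effect of over 55% in size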
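Fibrosarcoma NT cells, 750 per well in 5% FBS RPMI, were exposed to compound for 48 hours. Viability: CellTiter-Glo luminescence.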
KB-V1 cytotox – kills drug-selected multidrug resistant KB-V1 cells; 400,000 tested, 3.4% active; Potency, µM (highest dose often 46.1 µM), hits mostly cytotoxic; KB-V1 MDR cells viability, CellTiter-Glo, 72 h; AID 1347076; further: nearly all actives have a fitted effect of over 60% in size
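Cytotoxicity toward P-gp-expressing KB-V1 cells was determined as loss of CellTiter-Glo luminescence after 72 h at 37 degrees C. Compounds were tested in quantitative HTS format across a concentration range, with curves fitted to normalized data.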
MCF10A rerep – induces DNA re-replication in MCF 10a normal breast cells; MCF 10A DNA re-replication, Hoechst nuclear intensity, 48 h; Potency, µM (titrated, usually from 46.1 µM), most hits filed as activators; 350,000 tested, 2.9% active; AID 624296; further: nearly all actives have a fitted effect of over 50% in size
KB-3-1 cytotox – KB-3-1 parental cell cytotoxicity | AID 1347075 | 400,000 tested, 1.4% active | KB-3-1 viability, CellTiter-Glo ATP luminescence, 72 h | Potency, µM (highest dose often 46.1 µM), usual class: cytotoxic; further: nearly all actives have a fitted effect of over 60% in size
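Cytotoxicity in the drug-sensitive parental line KB-3-1 was scored as loss of CellTiter-Glo luminescence following 72 h incubation with compound. Values come from curve fitting of normalized concentration-response data.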
HT1080 IDH1KD tx – kills HT-1080 cells with IDH1 knockdown | Potency, µM (series often up to 46.1 µM), actives largely listed as cytotoxic | 360,000 tested, 2% active | HT-1080 IDH1 knockdown viability, ATP luminescence, 48 h
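Using the IDH1-knockdown HT-1080 line run in the same batch and compound series as the NT line, viability after 48 h at 37 °C was determined by CellTiter-Glo luminescence and expressed as % activity.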
SW480 rerep – DNA re-replication induction in SW480 cells | SW480 DNA re-replication, Hoechst DNA content imaging, 48 h | Potency, µM (doses to about 46.1 µM), hits mostly activators | 340,000 tested, 1.8% active | AID 624297; further: nearly all actives have a fitted effect of over 55% in size
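Treated cells incubate 48 hr (37 C, 5% CO2), are stained 40 min with Hoechst, and nuclear fluorescence is enumerated; a rise in nuclei with high DNA signal marks re-replication.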
A number is an active result; – = inactive; ? = inconclusive; · = no result shown; [ ] = another dose, or the depositor's remark. The call rests on the fitted dose curve; in most records, active means well fitted curve in the direction sought with a large enough effect; inconclusive means small, poorly fitted or top-dose-only effect, or another doubt; inactive means no such curve, though single readings can be large; an effect the other way counts as inactive or inconclusive.

SMILES	HT1080-NT tox	KB-V1 cytotox	MCF10A rerep	KB-3-1 cytotox	HT1080 IDH1KD tx	SW480 rerep
Cc1cc(Cl)ccc1NC(=S)NCc1cccs1	18.4µM	?	–	–	?	–[9.22 µM]
CO/N=C(/C(=O)N[C@@H]1C(=O)N2C(C(=O)O)=C(C[n+]3ccc(N)n3CCO)CS[C@H]12)c1csc(N)n1	·	·	–	·	·	–
O=C1NC[C@H](CCCCN2C[C@H](Cc3ccccc3)N(CCC3CCCCC3)C(=O)C2=O)N(CCc2ccc(O)cc2)C1=O	–	–	·	–	–	·
COC(=O)C1=C[C@@H](C(=O)OC)[C@@H]2C3=C(C(=O)C2(C)C)[C@H](C)n2c(=O)n(-c4ccccc4)c(=O)n2[C@@H]3C1	–	–	?	–	–	5.2µM
COc1cccc(C(=O)NC(=NCCc2c[nH]c3ccc(OC)cc23)Nc2nc(C)cc(C)n2)c1	·	23µM	·	–	·	·
O=C(/C=C\Nc1ccc2c(c1)OCO2)c1ccc2c(c1)OCO2	?	–	21µM	–	?	–
CN(C)S(=O)(=O)c1cccc(NC(=O)c2ccc(OC(F)(F)F)cc2)c1	–	2.6µM	–	?	–	–
COCCn1c(SCC(=O)N2CCc3ccccc3C2)nc2cc(Cl)ccc2c1=O	–	1.8µM	–	?	–	–
Cc1ccc(-c2nc3cccnc3s2)cc1NS(=O)(=O)c1cccs1	–	–	16.4µM	–	–	–
CC(C)c1ccc(OCc2nc(-c3ccccn3)no2)c(Br)c1	–	–	14.6µM	–	–	–
COc1ccc(Cn2c(C(=O)O)c(CNC3CCC(C)CC3)c3ccc(C)cc32)cc1 (stereo not drawn)	·	–	·	–	·	·
CC(=O)c1ccc(NC(=O)COC(=O)c2c3c(nc4ccccc24)/C(=C\c2cccs2)CCC3)cc1	–	16.4µM	5.8µM	–	?	20.6µM
CNC1C(O)C(OC2C(NC(=O)C(O)CN)CC(N)C(OC3OC(CN)C(O)C(O)C3O)C2O)OCC1(C)O (stereo not drawn)	·	·	–	·	·	–
Cc1cccn2c(=O)c(/C=C(\C#N)C(=O)NC3CCS(=O)(=O)C3)c(N3CCC(C(N)=O)CC3)nc12 (stereo not drawn)	–	–	?	–	–	·
NC(=O)c1cccc(-c2ccnc3c2CC(C(=O)NCCc2ccccc2)O3)c1 (stereo not drawn)	?	–	·	?	7.3µM	·
COc1cccc(-c2nnc3sc(-c4cccs4)nn23)c1	–	–	–	–	–	–
O=c1cc(NCCO)c2ccccc2o1	–	–	–	–	–	–
Cc1ccc(N(C(=O)CNC(=O)c2ccco2)C(C(=O)NC2CCCCC2)c2cccnc2)cc1C (stereo not drawn)	–	–	–	–	–	–
CCCC(=O)Nc1ccc2c(c1)nc1n2CCN(CCOC)C1	–	–	–	–	–	–
CCC(=O)NC(Cc1ccccc1)c1ccc2c(c1)OCCCO2 (stereo not drawn)	–	13µM	–	–	–	–
CCOC(=O)c1c(C)c(/C=N/Nc2ccccc2)n(C)c1C	–	–	12µM	–	–	–
COc1ccc(/C=N/Nc2nc(-c3cccc(S(=O)(=O)N4CCCC4)c3)cs2)cc1OC	–	–	–	–	–	–
Cc1ccc(NC(=O)CCn2cccn2)cc1Cl	·	–	·	–	·	·
O=C(NCCSc1c[nH]c2ccccc12)c1ccccc1Cl	·	?	·	–	·	·
CCc1ccccc1NS(=O)(=O)c1ccc2[nH]cc(C(=O)N(CC)Cc3ccccc3)c(=O)c2c1	·	?	·	–	·	·
CC(c1ccccc1)n1c(SCC(=O)N2CC(=O)Nc3ccccc32)nc2ccccc2c1=O (stereo not drawn)	–	?	?	?	–	·
COc1ccc([N+](=O)[O-])cc1CN1CCN(c2ncc(Cc3ccccc3)cn2)CC1	?	7.3µM	·	?	?	·
COc1nc(OC)nc(N2CCC(C(=O)NC3CCCCCC3)CC2)n1	–	10.3µM	–	–	–	–
CC(C)(C)N(Cc1ccccc1)C(=O)COC(=O)c1ccccc1SCC(=O)N1CCCC1	–	21µM	–	–	–	–
CC(=O)C1=C(C)OC(N)=C(C#N)C1c1cccc([N+](=O)[O-])c1 (stereo not drawn)	–	–	–	–	–	–
